Measured values taken from ChEMBL document CHEMBL3433997, “St. Jude Leishmania screening dataset” (2016).

Columns and labels:
Type in all cases: functional
[1] = target: Solute carrier family 2, facilitated glucose transporter member 1 (Homo sapiens) (UniProt P11166); assay: ST_JUDE_LEISH: Cytotoxicity at 2uM final concentration against transgenic Leishmania Mexicana promastigotes LmGLUT1 that are glucose transport deficient and complemented with the human glucose transporter GLUT1. Activity is measured by DNA content using SYBR green in vitro
Solute carrier family 2, facilitated glucose transporter member 1 (Homo sapiens), sequence (P11166 whole entry): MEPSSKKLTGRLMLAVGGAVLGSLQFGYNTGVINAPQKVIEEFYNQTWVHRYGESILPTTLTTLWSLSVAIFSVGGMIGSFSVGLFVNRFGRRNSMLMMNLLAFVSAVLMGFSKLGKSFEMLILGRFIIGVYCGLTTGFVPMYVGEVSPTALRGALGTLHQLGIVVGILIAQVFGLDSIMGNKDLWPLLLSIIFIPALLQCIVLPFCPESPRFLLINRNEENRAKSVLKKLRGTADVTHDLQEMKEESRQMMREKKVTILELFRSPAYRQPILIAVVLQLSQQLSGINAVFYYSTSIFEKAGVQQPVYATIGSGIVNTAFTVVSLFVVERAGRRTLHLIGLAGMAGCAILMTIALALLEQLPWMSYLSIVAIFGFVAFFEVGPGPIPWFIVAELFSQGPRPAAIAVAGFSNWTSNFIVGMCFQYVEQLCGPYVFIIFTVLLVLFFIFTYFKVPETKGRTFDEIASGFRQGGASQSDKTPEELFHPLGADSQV

[2] = target: Hexose transporter 1 (Plasmodium falciparum) (UniProt O97467); assay: ST_JUDE_LEISH: Cytotoxicity at 2uM final concentration against transgenic Leishmania Mexicana promastigotes LmPfHT that are glucose transport deficient and complemented with the Plasmodium falciparum hexose transporter. Activity is measured by DNA content using SYBR green in vitro
[3] = target: Glucose transporter (Leishmania mexicana) (UniProt O61059); assay: ST_JUDE_LEISH: Cytotoxicity at 2uM final concentration against transgenic Leishmania Mexicana promastigotes LmGT2 that are glucose transport deficient and complemented with the L. Mexicana glucose transporter 2. Activity is measured by DNA content using SYBR green in vitro

With `CN1CCN(c2ccnc3ccc(NC(=O)Nc4c(Cl)cccc4Cl)cc23)CC1` the inhibition [1] was -2.39%, the inhibition [2] was -2.3% and the inhibition [3] was -1.19%.

In the case of `Cc1cc(N2CCCC2)nc(Nc2ccc(NC(=O)COc3ccccc3)cc2)n1`, the inhibition [1] was 6.11%, the inhibition [2] was 6.84% and the inhibition [3] was 2.07%.

`CCOC(=O)CCCCCNC[C@H](O)c1ccccc1` gave an inhibition [1] of -1.32%, an inhibition [2] of -0.8% and an inhibition [3] of -2.14%.

In the case of `CCC(C)(C)NC(=O)C(c1cccc(OC)c1)N(C(=O)CNC(=O)c1cccs1)c1ccc2c(c1)OCCO2` (centres undefined), the inhibition [1] was 6.74%, the inhibition [2] was 6.4% and the inhibition [3] was 6.92%.

`CC=Cc1cc(Cc2c[nH]c(=N)[nH]c2=N)cc(CCC)c1OC` gave an inhibition [1] of 10.8%, an inhibition [2] of 8.99% and an inhibition [3] of 4.71%.

Work on `COc1ccc(CN2CCC(N3CCc4cc(NC(=O)c5cc(C)on5)ccc43)C2)cc1Cl` (centres undefined) yielded an inhibition [1] of -0.2%, an inhibition [2] of -3.51% and an inhibition [3] of 0.69%.

`O=C(C=Cc1ccc(Cl)c(Cl)c1)NCCCCCN1CCC(CCNC(=O)c2sc3ccccc3c2Cl)CC1` gave an inhibition [1] of 11.5%, an inhibition [2] of 9.43% and an inhibition [3] of 8.75%.

Work on `CCCc1ccc(C2CCN(CCCCNC(=O)c3ccc(NC(=O)c4ccc(Cl)cc4)cc3)CC2)cc1` yielded an inhibition [1] of 0.56%, an inhibition [2] of -1% and an inhibition [3] of 0.1%.

`O=C(/C=C/c1ccc(Cl)c(Cl)c1)NCCCCCN1CCCC(CNC(=O)/C=C/c2ccccc2)C1` (centres undefined) gave an inhibition [1] of -0.59%, an inhibition [2] of -0.44% and an inhibition [3] of -0.59%.

In the case of `Cc1cc(=NN=CC=Cc2ccccc2)c2ccc(F)cc2[nH]1`, the inhibition [1] was -1.45%, the inhibition [2] was 2.91% and the inhibition [3] was -0.62%.

For `CCNc1cc(C)nc(Nc2ccc(NC(=O)c3ccccc3)cc2)n1`, the inhibition [1] was 6.94%, the inhibition [2] was 4.8% and the inhibition [3] was 3.79%.

`CCc1ccc(CN2CCC(CNC(=O)c3cc(-c4ccccc4F)cs3)C2)cc1` (centres undefined) showed an inhibition [1] of 1.55%, an inhibition [2] of -3.47% and an inhibition [3] of 1.83%.

Compound `O=C(Nc1cccc(-c2ccc(-c3nc4cc(C(F)(F)F)ccc4[nH]3)s2)c1)c1c[nH]cn1` has an inhibition [1] of 0.15%, an inhibition [2] of -0.45% and an inhibition [3] of 0.77%.
